{"source": "PubChem BioAssay AID431", "about": "(Sanford-Burnham Center for Chemical Genomics, 2006)", "note": "The campaign covered roughly 63,000 compounds. About 1,100 (1.7%) were called active. The entries come from a sample that favours actives as a whole. Results with a measured potency or affinity are listed apart. Unmarked numbers belong to inactive results.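 Rule for the calls: active = compounds whose percent cytotoxicity in the single-dose primary screen, scaled between solvent and toxic-drug controls, exceeds 50; inactive = the rest.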", "data": [{"assay": "cytotoxicity in KRAS-transformed pancreatic duct cells, primary screen, cell-based, fluorescence, HTS (AID 431);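 note: 0% = DMSO solvent wells and 100% = doxorubicin-treated wells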", "conditions": "HPDE-C7K KRASV12 cells, Alamar Blue viability, 48 h; at 10 µM; hits give high values", "values": [{"compound": "CCCCCn1c(=O)c(C(=O)NCc2ccccn2)c(O)c2ccccc21", "cytotoxicity": "8.3%"}, {"compound": "CCCCc1nc(N2CCNCC2)c(C#N)c2c1CSC(C)(C)C2", "cytotoxicity": "71.5% (active)"}, {"compound": "O=c1c2ccccc2nc(CSc2ncnc3nc[nH]c23)n1-c1ccccc1", "cytotoxicity": "64.8% (active)"}, {"compound": "CC1SC2(CN3CCC2CC3)NC1=O", "note": "(stereo unspecified)", "cytotoxicity": "-32%"}, {"compound": "NCCc1c[nH]c2ccc(F)cc12", "cytotoxicity": "-7.8%"}, {"compound": "CCCCn1c(=O)c(C(=O)Nc2cnccn2)c(O)c2ccccc21", "cytotoxicity": "51.5% (active)"}, {"compound": "O=c1[nH]c(=O)n(C2CCCCCC2)c(O)c1C=NCCCN1CCOCC1", "cytotoxicity": "-13.6%"}, {"compound": "CCCCn1c(=O)c(C(=O)Nc2ccccc2S(N)(=O)=O)c(O)c2ccccc21", "cytotoxicity": "-11.7%"}, {"compound": "Cc1oc(-c2ccc(Cl)cc2)nc1CS(=O)CC(=O)N1CCC2(CC1)OCCO2", "note": "(stereo unspecified)", "cytotoxicity": "-19.8%"}, {"compound": "COc1ccc2[nH]cc(CCN(C)C)c2c1", "cytotoxicity": "19.9%"}, {"compound": "CCOC(=O)c1c(N)n(CCN2CCCCC2)c2nc3ccccc3nc12", "cytotoxicity": "1.7%"}, {"compound": "Cc1ccc(CN2CCN(C)CC2)c(C)c1", "cytotoxicity": "14.3%"}, {"compound": "CSc1nnc(C2CCNCC2)n1C", "cytotoxicity": "-11.4%"}, {"compound": "Cc1ccc2c(c1)CC1(CN2C)C(=O)NC(=O)N(c2ccccc2C)C1=O", "note": "(stereo unspecified)", "cytotoxicity": "8.7%"}, {"compound": "CN(C)CCc1nc2ccccc2c(=O)n1-c1ccccc1", "cytotoxicity": "11.7%"}, {"compound": "Cc1ccc(S(=O)(=O)N2CN3CCN(C3)C2)cc1", "cytotoxicity": "11.8%"}, {"compound": "COCCOC(=O)c1c(N)n(Cc2ccc(OC)cc2)c2nc3ccccc3nc12", "cytotoxicity": "-9.2%"}, {"compound": "COc1ccc(C2NCc3ccc4c(c3-n3cccc32)OCO4)cc1O", "note": "(stereo unspecified)", "cytotoxicity": "59.8% (active)"}, {"compound": "c1cc2n(c1)-c1c(ccc3c1OCO3)CNC2c1ccc2c(c1)OCO2", "note": "(stereo unspecified)", "cytotoxicity": "27.4%"}, {"compound": "CCCCCCn1c(=O)c(C(=O)Nc2ccncc2)c(O)c2ccccc21", "cytotoxicity": "46.4%"}, {"compound": "C=Cn1ccnc1P(=S)(c1c(C)nn(-c2ccccc2)c1C)c1nccn1C=C", "cytotoxicity": "8.8%"}, {"compound": "CCCCNC(=O)c1c(N)n(CCCOC)c2nc3ccccc3nc12", "cytotoxicity": "47.2%"}, {"compound": "Cc1ccc2c(c1)CC1(CN2C)C(=O)NC(=O)N(CCC2=CCCCC2)C1=O", "note": "(stereo unspecified)", "cytotoxicity": "5.2%"}, {"compound": "COC(=O)C(O)(c1ccc2c(c1)CCCN2)C(F)(F)F", "note": "(stereo unspecified)", "cytotoxicity": "-24.5%"}, {"compound": "CCCCn1c(N)c(C(=O)OCC2CCCO2)c2nc3ccccc3nc21", "note": "(stereo unspecified)", "cytotoxicity": "34.2%"}, {"compound": "COCCOC(=O)c1c(N)n(Cc2ccco2)c2nc3ccccc3nc12", "cytotoxicity": "15.2%"}, {"compound": "COc1ccc(C2SCC(=O)Nc3c2c(=O)[nH]n3C2CCCCC2)cc1", "note": "(stereo unspecified)", "cytotoxicity": "-1.2%"}, {"compound": "COc1ccc(Cn2c(N)c(C(=O)NCc3ccco3)c3nc4ccccc4nc32)cc1OC", "cytotoxicity": "3.1%"}, {"compound": "CC(=NCCCN1CCCCC1)c1c(O)n(Cc2ccccc2)c(=O)[nH]c1=O", "cytotoxicity": "9.4%"}, {"compound": "Cc1ccc(CN2CC3CC(C2)c2cccc(=O)n2C3)cc1", "note": "(stereo unspecified)", "cytotoxicity": "-9.1%"}, {"compound": "COc1cccc(OC)c1C1=NCC(=O)Nc2c1oc1ccc(Br)cc21", "cytotoxicity": "56.7% (active)"}, {"compound": "CC(=NCc1ccc(F)cc1)c1c(O)n(C)c(=O)n(C)c1=O", "cytotoxicity": "37.8%"}, {"compound": "C[C@@]1(CO)[C@H](O)CC[C@@]2(C)[C@H]1CC[C@H]1C[C@@H]3C[C@@]12CC[C@]3(O)CO", "cytotoxicity": "69.7% (active)"}, {"compound": "O=C1NC(=O)C2(Cc3ccccc3N3CCCC32)C(=O)N1c1ccccc1", "note": "(stereo unspecified)", "cytotoxicity": "-2.3%"}, {"compound": "CCOC(=O)c1cccc([P+](=O)O)c1", "cytotoxicity": "7.5%"}, {"compound": "O=P(OCC(F)(F)C(F)F)(N1CCOCC1)N1CCOCC1", "cytotoxicity": "-6.6%"}]}]}
